Experimental data from PubChem BioAssay (EPA / NIEHS).
The source made the active and inactive calls. How the source made its calls: active means hit-call score of the fitted dose curve at least 0.9, where 1 is the maximum; inactive means score below 0.9.

Experiments:
Settings in all cases: mRNA level, 48 h; actives raise or lower the signal
[1] = read-out: Peroxisomal acyl-coenzyme A oxidase 1 (ACOX1) gene, ACOX1 (gene 51); assay: LTEA_HepaRG_ACOX1: Life Technologies and Expression Analysis (LTEA) Assay for Peroxisomal acyl-coenzyme A oxidase 1 (ACOX1) gene using HepaRG (AID 2283467)
Procedure, shortened: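 HepaRG, 48 h chemical exposure, 8-pt half-log series from 100 uM top, 0.5% DMSO vehicle, duplicates. Readout: ACOX1 mRNA by Fluidigm qRT-PCR, housekeeping-normalized; bidirectional fit vs DMSO baseline.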

[2] = read-out: Alkaline Phosphatase, Placental (ALPP) gene, ALPP (gene 250); assay: LTEA_HepaRG_ALPP: Life Technologies and Expression Analysis (LTEA) Assay for Alkaline Phosphatase, Placental (ALPP) gene using HepaRG (AID 2283468)
Procedure, shortened: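 HepaRG cells plated 48 h, then exposed in duplicate for 48 h in serum-free induction medium to 8-point half-log series from 100 uM in 0.5% DMSO. ALPP mRNA by TaqMan qRT-PCR, normalized to ACTB/GAPDH/POLR2A; bidirectional fit versus DMSO.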

[3] = read-out: Bcl-2 (BAD) gene, BAD (gene 572); assay: LTEA_HepaRG_BAD: Life Technologies and Expression Analysis (LTEA) Assay for Bcl-2 (BAD) gene using HepaRG (AID 2283469)
Procedure, shortened: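 HepaRG, 48 h exposure, 8-pt half-log curve from 100 uM in 0.5% DMSO, duplicates. Readout: TaqMan qRT-PCR for BAD mRNA, housekeeping-normalised (ACTB/GAPDH/POLR2A); gain or loss fitted against DMSO baseline.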

[4] = read-out: Bcl-2 (BAX) gene, BAX (gene 581); assay: LTEA_HepaRG_BAX: Life Technologies and Expression Analysis (LTEA) Assay for Bcl-2 (BAX) gene using HepaRG (AID 2283470)
Procedure, shortened: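 Cells were thawed, plated for 48 h, moved to serum-free induction medium and dosed for 48 h (highest concentration 100 uM, half-log steps, 0.5% DMSO). Total RNA was then analysed for BAX expression by qRT-PCR.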

[5] = read-out: adenosine kinase (ADK) gene, ADK (gene 132); assay: LTEA_HepaRG_ADK: Life Technologies and Expression Analysis (LTEA) Assay for adenosine kinase (ADK) gene using HepaRG (AID 2283471)
Procedure, shortened: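 Read-out is ADK transcript level measured by qRT-PCR and normalised to three housekeeping genes. Cells are human HepaRG, dosed for 48 h at up to 100 uM in 0.5% DMSO. Gain or loss of signal is fitted against DMSO controls.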

[6] = read-out: Alpha-fetoprotein (AFP) gene, AFP (gene 174); assay: LTEA_HepaRG_AFP: Life Technologies and Expression Analysis (LTEA) Assay for Alpha-fetoprotein (AFP) gene using HepaRG (AID 2283472)
Procedure, shortened: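 Chemicals were tested on differentiated HepaRG cells for 48 hours at eight concentrations up to 100 uM, with 0.5% DMSO as vehicle. AFP expression was then quantified by qRT-PCR and analyzed for gain or loss relative to DMSO.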

BCL2L11 (gene 10018) = assay: LTEA_HepaRG_BCL2L11: Life Technologies and Expression Analysis (LTEA) Assay for Bcl-2 (BCL2L11) gene using HepaRG (AID 2283473)
Procedure, shortened: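 Differentiated human HepaRG cells were exposed 48 h in serum-free induction medium to eight half-log concentrations up to 100 uM in 0.5% DMSO, in duplicate. BCL2L11 mRNA was quantified by TaqMan qRT-PCR, normalized to ACTB, GAPDH and POLR2A; induction or repression fitted versus DMSO.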

[7] = read-out: Apolipoprotein A-V (APOA5) gene, APOA5 (gene 116519); assay: LTEA_HepaRG_APOA5: Life Technologies and Expression Analysis (LTEA) Assay for Apolipoprotein A-V (APOA5) gene using HepaRG (AID 2283474)
Procedure, shortened: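 Differentiated HepaRG cells in serum-free induction medium, exposed 48 h in duplicate to eight half-log concentrations topping at 100 uM (0.5% DMSO). APOA5 mRNA by Fluidigm TaqMan qRT-PCR, normalized to ACTB, GAPDH and POLR2A; bidirectional fit versus DMSO.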

[8] = read-out: Apoptosis regulator Bcl-2 (Homo sapiens) (UniProt P10415); assay: LTEA_HepaRG_BCL2: Life Technologies and Expression Analysis (LTEA) Assay for Bcl-2 gene using HepaRG (AID 2283475)
Procedure, shortened: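 Plated human HepaRG cells are exposed to test chemicals for 48 h across eight concentrations from 100 uM downward in half-log steps (0.5% DMSO). BCL2 expression is then measured by qRT-PCR with housekeeping normalisation and fitted bidirectionally against vehicle.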

[9] = read-out: Bcl-2 (BID) gene, BID (gene 637); assay: LTEA_HepaRG_BID: Life Technologies and Expression Analysis (LTEA) Assay for Bcl-2 (BID) gene using HepaRG (AID 2283476)
Procedure, shortened: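 Cells are plated, cultured 48 h, switched to serum-free induction medium, then dosed 48 h (100 uM top, half-log steps, 0.5% DMSO). RNA is isolated and BID expression read by qRT-PCR.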

Caspase-3 (Homo sapiens) = Caspase-3 (Homo sapiens) (UniProt P42574); assay: LTEA_HepaRG_CASP3: Life Technologies and Expression Analysis (LTEA) Assay for cysteine-aspartic acid protease (CASP3) using HepaRG (AID 2283477)
Procedure, shortened: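 Differentiated HepaRG cells, plated 48 h, were treated in duplicate in serum-free induction medium for 48 h with eight half-log concentrations up to 100 uM in 0.5% DMSO. CASP3 mRNA measured by qRT-PCR, normalized to ACTB, GAPDH, POLR2A.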

[10] = read-out: Cytochrome P450 (CYP1A2), CYP1A2 (gene 1544); assay: LTEA_HepaRG_CYP1A2: Life Technologies and Expression Analysis (LTEA) Assay for Cytochrome P450 (CYP1A2) using HepaRG (AID 2283479)
Procedure, shortened: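 Differentiated human HepaRG cells in serum-free induction medium exposed 48 hours in duplicate to 8 half-log concentrations from 100 uM, 0.5% DMSO. CYP1A2 mRNA quantified by qRT-PCR, normalized to ACTB, GAPDH and POLR2A; bidirectional fitting versus DMSO.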

[11] = read-out: cysteine-aspartic acid protease (CASP8), CASP8 (gene 841); assay: LTEA_HepaRG_CASP8: Life Technologies and Expression Analysis (LTEA) Assay for cysteine-aspartic acid protease (CASP8) using HepaRG (AID 2283480)
Procedure, shortened: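 qRT-PCR readout of CASP8 mRNA, normalized to three housekeeping genes, after 48 h chemical exposure of HepaRG cells; 8-point half-log series, top 100 uM, 0.5% DMSO vehicle. Bidirectional curve fitting against DMSO baseline.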

[12] = read-out: Cytochrome P450 (CYP2B6), CYP2B6 (gene 1555); assay: LTEA_HepaRG_CYP2B6: Life Technologies and Expression Analysis (LTEA) Assay for Cytochrome P450 (CYP2B6) using HepaRG (AID 2283481)
Procedure, shortened: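 Differentiated human HepaRG cells in serum-free induction medium, dosed in duplicate for 48 h over 8 half-log concentrations topping at 100 uM (0.5% DMSO). CYP2B6 mRNA measured by TaqMan qRT-PCR, normalized to ACTB, GAPDH, POLR2A; bidirectional fit versus DMSO.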

[13] = read-out: Cytochrome P450 2C19 (Homo sapiens) (UniProt P33261); assay: LTEA_HepaRG_CYP2C19: Life Technologies and Expression Analysis (LTEA) Assay for CYP2C19 using HepaRG (AID 2283482)
Procedure, shortened: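 Differentiated HepaRG cells in serum-free induction medium exposed 48 h in duplicate, 8 concentrations from 100 uM by half-log steps in 0.5% DMSO. CYP2C19 mRNA measured by TaqMan qRT-PCR, normalized to ACTB, GAPDH, POLR2A. Bidirectional fit versus DMSO.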

CYP2C8 (gene 1558) = assay: LTEA_HepaRG_CYP2C8: Life Technologies and Expression Analysis (LTEA) Assay for CYP2C8 using HepaRG (AID 2283483)
Procedure, shortened: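 HepaRG (human liver line), 48 h chemical exposure, 8-pt half-log series from 100 uM, 0.5% DMSO vehicle. Readout: CYP2C8 transcript by qRT-PCR, housekeeping-normalized. Bidirectional fit vs DMSO baseline.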

CYP2C9 (gene 1559) = assay: LTEA_HepaRG_CYP2C9: Life Technologies and Expression Analysis (LTEA) Assay for CYP2C9 using HepaRG (AID 2283484)
Procedure, shortened: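 HepaRG, 48 h dosing, 8-pt half-log series, top 100 uM, 0.5% DMSO vehicle. Read-out: CYP2C9 transcript by TaqMan qRT-PCR, housekeeping-normalized (ACTB/GAPDH/POLR2A). Gain or loss fitted vs DMSO baseline.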

CYP2E1 (gene 1571) = assay: LTEA_HepaRG_CYP2E1: Life Technologies and Expression Analysis (LTEA) Assay for CYP2E1 using HepaRG (AID 2283485)
Procedure, shortened: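 Readout is qRT-PCR of CYP2E1 mRNA, normalized to three housekeeping genes and fitted bidirectionally against 0.5% DMSO. HepaRG cells were dosed 48 h at eight concentrations, highest 100 uM with half-log dilutions.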

CYP4A11 (gene 1579) = assay: LTEA_HepaRG_CYP4A11: Life Technologies and Expression Analysis (LTEA) Assay for CYP4A11 using HepaRG (AID 2283486)
Procedure, shortened: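 Differentiated HepaRG cells, 48 h after plating, exposed in duplicate for 48 h to 8 half-log concentrations up to 100 uM in 0.5% DMSO in serum-free induction medium. CYP4A11 mRNA measured by TaqMan qRT-PCR, normalized to ACTB, GAPDH and POLR2A.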

[14] = read-out: Cytochrome P450 (CYP24A1), CYP24A1 (gene 1591); assay: LTEA_HepaRG_CYP24A1: Life Technologies and Expression Analysis (LTEA) Assay for Cytochrome P450 (CYP24A1) using HepaRG (AID 2283478)
Procedure, shortened: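 HepaRG cells plated 48 h, then exposed in duplicate in serum-free induction medium for 48 h to 8-point half-log series from 100 uM in 0.5% DMSO. CYP24A1 mRNA by Fluidigm qRT-PCR, normalized to ACTB, GAPDH, POLR2A; bidirectional fit versus DMSO.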

Measured: AC50

Sequence of Caspase-3 (Homo sapiens) (P42574 whole entry, looked up): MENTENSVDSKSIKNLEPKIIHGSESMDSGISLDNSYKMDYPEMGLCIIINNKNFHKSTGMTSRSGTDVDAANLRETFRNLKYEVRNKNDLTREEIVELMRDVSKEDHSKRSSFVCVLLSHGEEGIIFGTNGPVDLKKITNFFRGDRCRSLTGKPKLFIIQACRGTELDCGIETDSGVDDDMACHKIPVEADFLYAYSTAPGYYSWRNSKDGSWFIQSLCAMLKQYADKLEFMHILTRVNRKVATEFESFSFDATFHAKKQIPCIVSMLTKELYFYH
Sequence of Apoptosis regulator Bcl-2 (Homo sapiens) (P10415 whole entry, looked up): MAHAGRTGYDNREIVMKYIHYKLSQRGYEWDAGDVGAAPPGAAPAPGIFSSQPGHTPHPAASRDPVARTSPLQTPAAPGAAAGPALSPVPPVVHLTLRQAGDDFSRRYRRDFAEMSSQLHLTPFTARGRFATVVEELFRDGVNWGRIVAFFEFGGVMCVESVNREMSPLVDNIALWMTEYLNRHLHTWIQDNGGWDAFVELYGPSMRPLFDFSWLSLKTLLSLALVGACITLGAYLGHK
Sequence of Cytochrome P450 2C19 (Homo sapiens) (P33261 whole entry, looked up): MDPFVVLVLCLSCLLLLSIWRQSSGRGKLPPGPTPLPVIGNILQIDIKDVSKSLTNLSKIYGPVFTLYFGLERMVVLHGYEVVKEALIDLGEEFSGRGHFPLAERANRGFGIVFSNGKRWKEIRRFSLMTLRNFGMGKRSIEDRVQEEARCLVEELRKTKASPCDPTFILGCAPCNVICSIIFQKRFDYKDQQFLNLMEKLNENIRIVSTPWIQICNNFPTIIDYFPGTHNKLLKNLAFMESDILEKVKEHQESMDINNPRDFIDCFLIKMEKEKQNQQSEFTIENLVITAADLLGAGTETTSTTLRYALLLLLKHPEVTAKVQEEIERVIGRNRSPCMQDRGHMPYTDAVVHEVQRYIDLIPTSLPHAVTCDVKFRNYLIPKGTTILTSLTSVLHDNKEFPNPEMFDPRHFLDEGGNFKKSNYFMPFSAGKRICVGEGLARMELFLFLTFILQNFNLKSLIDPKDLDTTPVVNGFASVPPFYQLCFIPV

CC(=O)Oc1ccccc1C(=O)O
active: [10] 50 µM
not listed: [14]
inactive: all other assays above

CC1(C)NC(=O)NC1=O
inactive: all assays above

COc1cc(S(=O)(=O)O)c(C)cc1N=Nc1c(O)ccc2cc(S(=O)(=O)O)ccc12
not listed: [7] | [9] | [12]
inactive: all other assays above

CCCCCCC(=O)OCC
active: [10] 23 µM | [12] 6.44 µM | [13] 8.96 µM
not listed: [9] | [14]
inactive: all other assays above

C1CCC(SSC2CCCCC2)CC1
not listed: [9] | [12]
inactive: all other assays above

Cc1ccc(N(C)C)cc1
active: [10] 23.9 µM
not listed: [9] | [12]
inactive: all other assays above

O=C(O)Cc1ccccc1Nc1c(Cl)cccc1Cl
active: [6] 19.7 µM | [10] 2.69 µM | [13] 5.86 µM | CYP2E1 (gene 1571) 11.8 µM
not listed: [9] | [12]
inactive: all other assays above
